ClpP mod = qHTS Assay for Activators of ClpP; ATP-dependent Clp protease proteolytic subunit (Bacillus subtilis (strain 168)), P80244; purified B. subtilis ClpP, FRET peptide cleavage, 20 min; Potency, µM (doses to about 57.5 µM), without a hit: at the highest dose activity change, negative = active; 1.9% of 340,000 active; AID 651965, 2013; active means well fitted falling curve with a large enough effect; inconclusive means small, poorly fitted or top-dose-only effect; inactive means no such curve, though single readings can be large or run the other way; further: potency means the concentration at half of the fitted maximal effect; the source files actives as falling curves though it sought activators and does not explain the sign; nearly all actives have a fitted effect of over 65% in size
Target sequence (P80244 whole entry, looked up): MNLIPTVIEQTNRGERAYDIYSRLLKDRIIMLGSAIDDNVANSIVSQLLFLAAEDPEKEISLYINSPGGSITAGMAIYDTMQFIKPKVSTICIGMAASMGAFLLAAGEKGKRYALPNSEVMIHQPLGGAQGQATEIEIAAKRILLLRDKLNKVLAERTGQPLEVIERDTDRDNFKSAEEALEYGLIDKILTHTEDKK
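FRET quenching reversal measured ClpP activation: 10 microg/mL B. subtilis ClpP at pH 8 with the FRET-FV decapeptide, read at 430 nm after 320 nm excitation. The 20-min minus 0-min signal was scaled between DMSO/no-enzyme wells and ADEP (5.8 microM final).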
IL1B secr inh = inhibitors of inflammasome signaling (IL-1 beta secretion). AID 743279. THP-1 LPS/ATP IL-1B secretion, AlphaLISA, 16 h; stronger effect = lower value. activity change, % at 57.5 µM. 4.7% of 360,000 active; in the data active means activity change below about -50%; inconclusive means mostly about -30% to -49%; further: on the % scale 0 is the no-effect control and ±100 the full control effect
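Secreted IL-1B measured by AlphaLISA bead assay after 16 h compound exposure of THP-1 cells; compounds (final up to 57.5 uM) added 1 h before LPS (250 ng/mL) and ATP (1.25 mM) stimulation; lower signal means less secretion.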
TDP1 cell CPT = DT40-hTDP1 cell growth loss with CPT; chicken DT40 Tdp1-/-;hTDP1 cells + 20 nM CPT, ATP luminescence, 48 h; Potency, µM (doses to about 46.2 µM), for inactives: top-dose activity change, negative = growth inhibition, actives largely listed as inhibitors; 12% of 420,000 active; further: potency means the concentration at half of the fitted maximal effect; on the % scale 0 is the no-effect control and ±100 the full control effect; nearly all actives have a fitted effect of over 55% in size
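Chicken DT40 Tdp1-/- cells stably complemented with human TDP1 were seeded at 400 cells/well in medium containing 20 nM camptothecin, exposed to pin-transferred compounds, and grown at 37 °C for at least 48 hr. Viability was read as ATP luminescence.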
D3 ag = D3 dopamine receptor (human) agonism; AID 652048; 0.58% of 410,000 active; max activation, %; D3R DiscoveRx beta-arrestin cells, luminescence, 90 min; in the data active means max activation above about 30%; further: 0% is about no effect
Target sequence (P35462 whole entry, looked up): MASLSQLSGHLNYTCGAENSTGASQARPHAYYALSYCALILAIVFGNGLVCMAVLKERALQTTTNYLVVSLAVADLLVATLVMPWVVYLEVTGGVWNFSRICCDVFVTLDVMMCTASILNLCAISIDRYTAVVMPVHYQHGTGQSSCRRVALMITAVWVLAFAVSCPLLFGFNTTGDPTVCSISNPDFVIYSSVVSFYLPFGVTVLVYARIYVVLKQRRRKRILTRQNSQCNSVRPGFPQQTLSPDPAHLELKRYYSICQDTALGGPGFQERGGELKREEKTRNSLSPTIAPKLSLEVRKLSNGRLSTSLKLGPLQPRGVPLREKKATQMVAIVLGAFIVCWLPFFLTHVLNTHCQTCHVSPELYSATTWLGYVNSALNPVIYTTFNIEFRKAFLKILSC
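Agonist mode: compounds and dopamine controls were applied to plated cells for 90 min at 37 degrees C after an overnight attachment at 1500 cells/well. Luminescent read-out followed 30 - 60 minutes at room temperature with DiscoveRx detection reagent.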
DRD3 antagonist = D3 dopamine receptor (human) antagonism; 2.5% of 360,000 active; D3R cells, DiscoveRx beta-arrestin luminescence, antagonist mode; stronger effect = lower value; max response, negative = inhibition, %; AID 652054; in the data active means max response below about -50%; inconclusive means no clear call, values can overlap the other calls; further: on the % scale 0 is the no-effect control and ±100 the full control effect
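Cells expressing the human receptor were seeded at 1500 cells/well, incubated overnight at 37 degrees C in 5% CO2, then exposed to library compounds with dopamine controls for 90 minutes at 37 degrees C before luminescent detection.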
DT40 TDP1 no CPT = qHTS for Inhibitors of human tyrosyl-DNA phosphodiesterase 1 (TDP1): qHTS in cells in absence of CPT. DT40 Tdp1-/- hTDP1 cells, no CPT, ATP luminescence, 48 h. Potency, µM (titrated, usually from 46.2 µM), inactives show at the top dose activity change, negative = growth inhibition, actives largely listed as inhibitors. 15% of 420,000 active; further: potency means the concentration at half of the fitted maximal effect; on the % scale 0 is the no-effect control and ±100 the full control effect; nearly all actives have a fitted effect of over 55% in size
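Cells were dispensed at 400 per well, compounds added by pin tool, plates incubated ≥48 hr at 37 °C, then CellTiter-Glo added for 30 min at room temperature before luminescence reading. Line: DT40 Tdp1-/- complemented with hTDP1; camptothecin omitted.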
Starred values were filed as active, the others as inactive; i = inactive; ? = inconclusive; / = no result shown; [ ] = dose if it differs, or a comment. In the library only some 21% were active in any assay of this set; here they are far more common. Unless noted, the call rests on the fitted dose curve; in most records, active means well fitted inhibition curve with a large enough effect; inconclusive means small, poorly fitted or top-dose-only effect; inactive means flat fitted curve, though single readings scatter.

SMILES	ClpP mod	IL1B secr inh	TDP1 cell CPT	D3 ag	DRD3 antagonist	DT40 TDP1 no CPT
COc1cc(C2/C(=C(\O)c3ccc4c(c3)CC(C)O4)C(=O)C(=O)N2CCN2CCOCC2)cc(OC)c1OC (stereo not drawn)	-6%	i	-16%	1	-1	-4%
Cc1ccc(-c2noc(C3CCCN(S(=O)(=O)c4ccc5ccccc5c4)C3)n2)o1 (stereo not drawn)	-2%	?	?	0	9	-24%
CCCCN(C(=O)CC1CCCC1)c1c(N)n(CCCC)c(=O)[nH]c1=O	2%	-7	-9%	-4	-18	-19%
CCCc1cc(-c2n[nH]c(C(=O)OCC)c2-c2cscn2)c(O)cc1O	2%	-12	?	3	9	15µM*
COc1cc(-c2cc(=O)c3ccccc3o2)ccc1O	-4%	-14	?	-5	7	?
O=C1CCCc2cc(S(=O)(=O)N3CCCC(C(=O)Nc4ccc(F)c(Cl)c4)C3)ccc2N1 (stereo not drawn)	-1%	/	/	1	/	/
COc1ccccc1CN1CC[C@@]2(CCCN(S(C)(=O)=O)C2)C1	/	/	?	/	/	1%
Cc1cccc(NC(=O)C(CCC(N)=O)NC(=O)OCc2ccccc2)c1 (stereo not drawn)	/	29	12%	1	3	-2%
Cc1nc(C)n(CC(=O)NCC2Cc3cc(-c4ccsc4)cc(Cl)c3O2)n1 (stereo not drawn)	/	/	0%	/	/	?
COc1ccc(/C=N/Nc2nc(Nc3ccccc3)nc(N3CCCCC3)n2)c(OC)c1	-8%	-14	?	-16	0	21µM*
CCOC(=O)c1cnc2ccc(C)cc2c1N(C)Cc1ccccc1	/	-68*	?	-7	7	?
CCOC(=O)CSc1nc2sc3c(c2c(=O)n1-c1ccccc1)CCN(C(C)C)C3	/	-2	-7%	1	-23	?
CCOc1ccccc1OCC(=O)NCc1ccco1	-3%	-1	29µM*	-12	-8	13µM*
Cc1ccc(C)c(Nc2ncnc(N)c2[N+](=O)[O-])c1	-2%	0	-2%	6	-20	-21%
COc1ccc(CCNC(=O)CCc2nnc(Cc3ccc4c(c3)OCO4)o2)cc1	-2%	i	23µM*	-9	-21	18µM*
O=[N+]([O-])c1ccc(Cl)c(S(=O)(=O)Nc2ccc(S(=O)(=O)N3CCOCC3)cc2)c1	0%	11	-2%	15	-15	-12%
Cc1cc(C)cc(N(CCC#N)C(=O)CSC2=Nc3ccccc3C3CC=NN23)c1 (stereo not drawn)	/	-91*	21µM*	-4	19	?
O=C(NNc1ccccc1)Nc1cc(Cl)ccc1Cl	-23%	-97*	-27%	1	-20	-22%
Cc1noc(/C=C/c2cccs2)c1S(=O)(=O)N1CCC(C(=O)NCc2ccccc2Cl)CC1	-6%	/	-1%	5	/	-28%
CC(=O)Nc1ccc(NC(=O)c2cc3sccc3n2Cc2ccc(Cl)cc2)cc1	4%	/	?	-6	/	?
O=C1/C(=C/c2cccnc2)Oc2cc(OS(=O)(=O)c3ccccc3)ccc21	0%	-6	?	-4	-15	16µM*
COc1ccc(Br)cc1-c1nc(CCl)cs1	-1%	-3	13µM*	0	7	15µM*
Cc1cc(C)c2c(CC(=O)N(Cc3ccc(Cl)cc3)Cc3ccco3)coc2c1	0%	/	?	-14	/	8.2µM*
Cc1ccc2c(c1)-c1c(ssc1=S)C(C)(C)N2C(=O)c1ccco1	1%	-57*	?	-26	-62*	16µM*
O[C@@H]1CN(CC2CCCCC2)[C@@H](c2ccc(Cl)cc2)C[C@H]1n1cc(-c2ccc(F)cc2)nn1	-1%	1	?	2	0	?
SMILES	ClpP mod	IL1B secr inh	TDP1 cell CPT	D3 ag	DRD3 antagonist	DT40 TDP1 no CPT
Cc1ccc(N2C(=O)C(CC(=O)Nc3ccccc3)N(CCC3=CCCCC3)C2=O)cc1 (stereo not drawn)	-3%	/	16µM*	-16	/	21µM*
CCCCNC(=O)CN1CCN(c2ccc(NC(=O)c3ccc(OC)cc3)cc2C(=O)O)CC1	-1%	/	-2%	6	/	5%
CCCCNC(=O)COn1nnc2ccc(S(=O)(=O)N3CCOCC3)cc21	2%	12	2%	1	-10	-19%
O=C1Cc2ccccc2C(=O)N1	-5%	107	1.5µM*	-3	?	1.2µM*
CCSc1ncc(Cl)c(C(=O)Nc2ccccc2)n1	2%	19	-27%	5	18	-17%
CC(=O)c1ccc(S(=O)(=O)N2CCn3cccc3C2c2ccccc2F)cc1 (stereo not drawn)	-2%	/	?	2	/	-44%
CC1CC(=O)N(c2ccc(C(C)C)cc2)C(=O)C1	-2%	-1	8%	1	4	-6%
Nc1cccc(-c2cn3cccnc3n2)c1	-7%	6	21µM*	-2	1	?
COC(=O)Cn1c(=NC(=O)c2ccc(Cl)s2)sc2cc(F)ccc21	28µM*	-6	-19%	-1	0	?
Cc1ccc(NC(=O)c2ccc(N(Cc3ccccc3)S(C)(=O)=O)cc2)cc1	-19%	/	?	-8	/	12µM*
C/C(CC(=O)NCc1ccco1)=N\NC(=O)COc1ccc(Cl)cc1Cl	-1%	41	18µM*	-1	-6	21µM*
CCCOc1ccc(C(=O)N2CCCc3ccccc32)cc1	0%	19	?	-2	-12	-6%
CCCCOc1ccc(C(=O)NCC(=O)NCCCn2nc(C)cc2C)cc1	0%	-2	-6%	2	-12	-1%
CC(CCc1ccccc1)NC(=O)CSc1n[nH]c(-c2ccccc2)n1 (stereo not drawn)	0%	/	15µM*	7	/	21µM*
CCN(CC)S(=O)(=O)c1cccc(-c2nnc(SCC(=O)c3ccc(Cl)s3)n2C)c1	-1%	-11	?	4	-7	?
O=S(=O)(O)c1ccc2c(N=Nc3ccc(S(=O)(=O)O)c4ccccc34)c(O)c(S(=O)(=O)O)cc2c1	-5%	/	?	-23	/	?

Screening results deposited in PubChem by National Center for Advancing Translational Sciences (NCATS).
